The supplement of paper PMC12645437, “Orthogonal IMiD-Degron Pairs Induce Selective Protein Degradation in Cells” (ACS Chemical Biology, 2025)
Whole data set: some 8,300 sequences, median “log2 fold change of degron read counts, EGFP-low vs EGFP+ sorted cells (limma voom), compound-induced degradation” near -1.1, cut for the highest 2% near 3.2. The sample as a whole holds a higher share of the highest values than the screen did.

T1: CRBN, Q96SW2
T1 chain: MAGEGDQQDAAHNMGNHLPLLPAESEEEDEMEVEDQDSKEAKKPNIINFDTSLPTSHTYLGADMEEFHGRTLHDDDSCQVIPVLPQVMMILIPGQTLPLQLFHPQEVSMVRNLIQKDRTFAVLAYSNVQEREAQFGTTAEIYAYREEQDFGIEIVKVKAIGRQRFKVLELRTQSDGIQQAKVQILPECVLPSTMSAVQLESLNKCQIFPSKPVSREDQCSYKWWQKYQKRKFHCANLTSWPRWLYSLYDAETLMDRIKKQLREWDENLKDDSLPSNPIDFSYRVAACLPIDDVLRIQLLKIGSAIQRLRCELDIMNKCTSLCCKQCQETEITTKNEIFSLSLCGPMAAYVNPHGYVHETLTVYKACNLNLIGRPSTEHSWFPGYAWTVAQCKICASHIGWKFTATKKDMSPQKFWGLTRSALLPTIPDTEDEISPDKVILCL

B1: 46F_47T_49E_50I_52G_53A_54H_55F_67L_, Q9UKT9 (peptide)
chain: FTCEICGAHFTQKGNLLRHIKL
B2: 46F_47W_49E_50I_52G_53A_54H_55F_67L_, Q9UKT9 (peptide)
chain: FWCEICGAHFTQKGNLLRHIKL
B3: 46F_47L_49E_50I_52G_53A_54H_55F_67L_, Q9UKT9 (peptide)
chain: FLCEICGAHFTQKGNLLRHIKL
B4: 46F_47E_49E_50I_52G_53A_54H_55F_67L_, Q9UKT9 (peptide)
chain: FECEICGAHFTQKGNLLRHIKL
B5: 46F_47A_49E_50I_52G_53A_54H_55F_67L_, Q9UKT9 (peptide)
chain: FACEICGAHFTQKGNLLRHIKL
B6: 46F_47Y_49E_50I_52G_53A_54H_55F_67L_, Q9UKT9 (peptide)
chain: FYCEICGAHFTQKGNLLRHIKL
B7: 46F_47C_49E_50I_52G_53A_54H_55F_67L_, Q9UKT9 (peptide)
chain: FCCEICGAHFTQKGNLLRHIKL
B8: 46F_47F_49E_50I_52G_53A_54H_55F_67L_, Q9UKT9 (peptide)
chain: FFCEICGAHFTQKGNLLRHIKL
B9: 46F_47Q_49E_50I_52G_53A_54H_55F_67L_, Q9UKT9 (peptide)
chain: FQCEICGAHFTQKGNLLRHIKL
B10: 46F_47I_49E_50I_52G_53A_54H_55F_67L_, Q9UKT9 (peptide)
chain: FICEICGAHFTQKGNLLRHIKL
B11: 46F_47N_49E_50I_52G_53A_54H_55F_67L_, Q9UKT9 (peptide)
chain: FNCEICGAHFTQKGNLLRHIKL
B12: 46F_47M_49E_50I_52G_53A_54H_55F_67L_, Q9UKT9 (peptide)
chain: FMCEICGAHFTQKGNLLRHIKL
B13: 46L_47M_49E_50I_52G_53F_54L_55C_67L_, Q9UKT9 (peptide)
chain: LMCEICGFLCTQKGNLLRHIKL
B14: 46L_47G_49E_50I_52G_53F_54F_55C_67L_, Q9UKT9 (peptide)
chain: LGCEICGFFCTQKGNLLRHIKL
B15: 46F_47I_49E_50Q_52G_53A_54E_55F_67L_, Q9UKT9 (peptide)
chain: FICEQCGAEFTQKGNLLRHIKL
B16: 46F_47M_49S_50V_52G_53H_54P_55F_67L_, Q9UKT9 (peptide)
chain: FMCSVCGHPFTQKGNLLRHIKL
B17: 46L_47L_49N_50Q_52G_53F_54M_55C_67L_, Q9UKT9 (peptide)
chain: LLCNQCGFMCTQKGNLLRHIKL
B18: 46F_47Y_49D_50Q_52G_53A_54Y_55F_67L_, Q9UKT9 (peptide)
chain: FYCDQCGAYFTQKGNLLRHIKL
B19: 46F_47D_49N_50Q_52G_53H_54Q_55F_67L_, Q9UKT9 (peptide)
chain: FDCNQCGHQFTQKGNLLRHIKL
B20: 46F_47S_49E_50I_52G_53A_54H_55F_67L_, Q9UKT9 (peptide)
chain: FSCEICGAHFTQKGNLLRHIKL
B21: 46F_47D_49E_50I_52G_53A_54H_55F_67L_, Q9UKT9 (peptide)
chain: FDCEICGAHFTQKGNLLRHIKL
B22: 46F_47V_49E_50I_52G_53A_54H_55F_67L_, Q9UKT9 (peptide)
chain: FVCEICGAHFTQKGNLLRHIKL
B23: 46F_47V_49E_50I_52G_53R_54H_55F_67L_, Q9UKT9 (peptide)
chain: FVCEICGRHFTQKGNLLRHIKL
B24: 46F_47T_49E_50I_52G_53H_54L_55F_67L_, Q9UKT9 (peptide)
chain: FTCEICGHLFTQKGNLLRHIKL
B25: 46F_47Y_49P_50I_52G_53H_54C_55F_67L_, Q9UKT9 (peptide)
chain: FYCPICGHCFTQKGNLLRHIKL
B26: 46F_47S_49P_50V_52G_53A_54N_55F_67L_, Q9UKT9 (peptide)
chain: FSCPVCGANFTQKGNLLRHIKL
B27: 46F_47W_49P_50V_52G_53A_54N_55F_67L_, Q9UKT9 (peptide)
chain: FWCPVCGANFTQKGNLLRHIKL
B28: 46F_47V_49P_50V_52G_53A_54N_55F_67L_, Q9UKT9 (peptide)
chain: FVCPVCGANFTQKGNLLRHIKL
B29: 46F_47N_49P_50V_52G_53A_54N_55F_67L_, Q9UKT9 (peptide)
chain: FNCPVCGANFTQKGNLLRHIKL
B30: 46F_47Q_49P_50V_52G_53A_54N_55F_67L_, Q9UKT9 (peptide)
chain: FQCPVCGANFTQKGNLLRHIKL
B31: 46F_47Y_49P_50V_52G_53A_54N_55F_67L_, Q9UKT9 (peptide)
chain: FYCPVCGANFTQKGNLLRHIKL
B32: 46F_47E_49P_50V_52G_53A_54N_55F_67L_, Q9UKT9 (peptide)
chain: FECPVCGANFTQKGNLLRHIKL
B33: 46F_47L_49P_50V_52G_53A_54N_55F_67L_, Q9UKT9 (peptide)
chain: FLCPVCGANFTQKGNLLRHIKL
B34: 46F_47E_49N_50I_52G_53A_54N_55F_67L_, Q9UKT9 (peptide)
chain: FECNICGANFTQKGNLLRHIKL
B35: 46F_47W_49N_50I_52G_53A_54N_55F_67L_, Q9UKT9 (peptide)
chain: FWCNICGANFTQKGNLLRHIKL
B36: 46F_47M_49P_50V_52G_53A_54N_55F_67L_, Q9UKT9 (peptide)
chain: FMCPVCGANFTQKGNLLRHIKL
B37: 46F_47Y_49N_50I_52G_53A_54N_55F_67L_, Q9UKT9 (peptide)
chain: FYCNICGANFTQKGNLLRHIKL

Molecular target: T1, CRBN, Q96SW2
Assay: log2 fold change of degron read counts, EGFP-low vs EGFP+ sorted cells (limma voom), compound-induced degradation; higher = more compound-induced degradation of the degron-EGFP fusion; degrons are variants of IKZF1/3 zinc finger 2; compound dose not given here
Details: Jurkat, 18 h
[1] = compound: compound 19 (5-tert-butyl-thalidomide)
[2] = compound: compound 22 (5-morpholino-thalidomide)
[3] = compound: compound 33 (diphenyl IMiD analogue)
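Also: pooled lentiviral library of zinc finger degron-EGFP fusions in mCherry-positive Jurkat cells, FACS-sorted after compound exposure, with degron abundance counted by next-generation sequencing.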

Row | Sequence | log2 fold change of degron read counts [1] | log2 fold change of degron read counts [2] | log2 fold change of degron read counts [3] | log2 fold change of degron read counts (compound: thalidomide)
1 | B1 | 0.467 | 0.746 | 1.69 | 2.11
2 | B2 | 3.45 | 3.78 | 2.18 | 1.05
3 | B3 | 0.729 | -1.66 | 0.445 | 0.792
4 | B4 | -0.919 | -2.34 | 1.1 | 1.26
5 | B5 | 3.32 | 1.02 | 0.285 | -0.547
6 | B6 | 3.61 | 3.49 | 2.57 | 1.24
7 | B7 | 2.06 | 0.682 | 1.31 | 1.03
8 | B8 | 3.34 | 3.33 | 2.07 | 1
9 | B9 | -0.0399 | 0.799 | 0.886 | 3.17
10 | B10 | -0.091 | 1.87 | 1.79 | 2.1
11 | B11 | 2.65 | 0.0954 | -0.0262 | -0.422
12 | B12 | -0.196 | -0.917 | 1.94 | 0.547
13 | B13 | -1.21 | -1.08 | 0.82 | 0.189
14 | B14 | 1.15 | 0.461 | 0.628 | 0.198
15 | B15 | -2.28 | -1.92 | -1.09 | -0.382
16 | B16 | -2.27 | -1.78 | -1.3 | -1.51
17 | B17 | -1.85 | -1.98 | -1.61 | -1.33
18 | B18 | -0.745 | -1.31 | -1.38 | -2.23
19 | B19 | -2.63 | -3.11 | -2.64 | -2.65

Row | Sequence | log2 fold change of degron read counts [1] | log2 fold change of degron read counts [2] | log2 fold change of degron read counts [3] | log2 fold change of degron read counts (compound: thalidomide)
20 | B20 | 2.47 | 0.831 | 0.776 | 0.206
21 | B21 | 3.28 | 0.822 | -0.326 | 1.02
22 | B22 | 0.302 | 1.59 | 1.49 | 1.95
23 | B23 | -2.45 | -1.78 | -2.13 | -0.209
24 | B24 | -2.72 | -3.75 | -2.61 | -2.41
25 | B25 | -1.24 | -1.33 | -0.382 | -1.61
26 | B26 | 1.92 | 1.29 | 1.78 | 0.865
27 | B27 | 3.05 | 3.85 | 2.12 | 1.69
28 | B28 | -0.407 | 2.43 | 1.69 | 2.77
29 | B29 | 1.79 | 0.637 | 0.771 | 0.306
30 | B30 | 0.19 | 2.02 | 1.9 | 3.48
31 | B31 | 2.82 | 3.69 | 2.32 | 1.3
32 | B32 | -0.535 | -0.523 | 2.7 | 3.16
33 | B33 | -0.132 | 0.243 | 1.67 | 1.54
34 | B34 | -1.93 | -1.27 | 1.75 | 2.22
35 | B35 | 2.27 | 3.62 | 1.88 | 0.44
36 | B36 | -0.564 | 1.22 | 2.92 | 1.69
37 | B37 | 1.69 | 2.89 | 1.33 | 0.00754
